Source: PubChem BioAssay (NCI)
About 83,000 compounds went through this panel and 20% of them were active in at least one assay; those are over-represented in the sample as a whole.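 Testing used 96-well plates and a 48-hour single-concentration exposure. Example: -40 means 40% of the starting cells died.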 Values without a mark were called inactive. Active and inactive are the calls of the source.

system: MDA-MB-435 melanoma; assay: NCI-60 one-dose screen, 48 h (100 = growth as untreated, 0 = no growth, -100 = all killed); conditions: 10 µM unless noted
Method: Growth inhibition of the MDA-MB-435 human Melanoma tumor cell line is measured as a screen for anti-cancer activity. Cells are grown in 96 well plates and exposed to the test compound for 48 hours. Compounds are tested at a single concentration, which is 10^-5 M for most compounds. The reported endpoint is percent growth (GI% or GIPRCNT), where numbers from 0 - 100% represent growth inhibition, and numbers from -100% - 0 represent cell death. For example, a value of 40 represents 60% growth inhibition. A value of 0 means no net growth occurred over the course of the experiment. A value of -40 indicates 40% of cells at the beginning of the experiment died by the end of the experiment. A value of -100 means all cells are dead at the end of the experiment.
NCI-60 Human Tumor Cell Lines Screen was performed using the standard one-dose NCI protocol, which is described in more detail at https://dtp.cancer.gov/discovery_development/nci-60/default.htm.
Compounds with GIPRCNT values below 10 were considered active. Activity score was based on GIPRCNT using the following formula: […]
Score is 0 for GIPRCNT values of 100 or above, 50 for GIPRCNT values of 0, and 100 for GIPRCNT values of -100.

Structure (SMILES)	growth
O=C(Nc1ccccc1)Nc1cccc(Oc2nnc(Cl)c3ccccc23)c1	48.6%
Oc1c(CN2CCCC2)cc(COCc2ccc(Br)cc2)c2cccnc12	24.1%
CN1CCN(CCCOc2ccc3nc(Nc4ccc(F)c(F)c4)ccc3c2)CC1	-72.3% (active)
COc1cc(C2CC(=O)Nc3c2c(C)nn3-c2nc3ccccc3[nH]2)cc2c1OCC(=O)N2 (stereo not given)	48.5%
c1csc(-c2c3ccc(=[N+]4CCCCC4)cc-3oc3cc(N4CCCCC4)ccc23)c1	-46.5% (active)
Cc1cc(O)c(C2=NN(c3ccc(S(N)(=O)=O)cc3)C(c3ccccc3Cl)C2)cc1Cl (stereo not given)	8.16% (active)
Cc1cc(Cl)ccc1Nc1nc(C(F)(F)F)ccc1C(=O)N/N=C/c1ccc(N(C)C)cc1	43.7%
COc1cc(/C=C/C(=O)c2c(C)nc3ccccc3c2C)ccc1OCCCN1CCN(C(=O)c2ccco2)CC1	61.6%
COc1ccc(-c2cc(-c3cc(OC)ccc3OC)nc(SCC(=O)c3ccccc3)c2C#N)cc1	103%
COc1cc(C(=O)/C=C/c2c(C(F)(F)F)nc3sccn23)cc(OC)c1OC	12.6%
S=C(Cc1ccc2c(c1)CCCC2)N1CCOCC1	101%
COc1ccc(C2C(c3nn[nH]n3)=C(N)Oc3c2ccc2ccccc32)cc1 (stereo not given)	-26.6% (active)
CC1OC(O[C@H]2/C=C/C=C/C=C/C=C/C=C/C=C/C=C/[C@H](C)[C@@H](O)[C@@H](C)[C@H](C)OC(=O)CC(O)CC(O)CCC(O)C(O)CC(O)C[C@]3(O)C[C@H](O)C(C(=O)O)C(C2)O3)C(O)[C@H](N)C1O (stereo not given in full)	-69.5% (active)
Cc1ccc(-c2cc3c(cc2O)C2CCCCC2(N2CCOCC2)O3)cc1 (stereo not given)	98.4%
Fc1cnc(NC2CC2)nc1-c1cnc2ccc(N3CCOCC3)cn12	0.301% (active)
CC(=O)OC1CCC2(C)C(=CC3C4CCC(=O)C4(C)CCC32)C1 (stereo not given)	116%
COc1ccc(CNC(=O)C(O)C(Cc2ccccc2)NC(=O)c2[nH]c3ccccc3c(=O)c2C)cc1OC (stereo not given)	101%
O=C(NC(CSSCC(NC(=O)c1ccccc1)C(=O)O)C(=O)O)c1ccccc1 (stereo not given)	103%
CC(=O)OC[C@H]1OC(Sc2sc(C(=O)c3ccc(Br)cc3)c(N)c2-c2nc3ccccc3s2)[C@H](OC(C)=O)[C@@H](OC(C)=O)[C@@H]1OC(C)=O (stereo not given in full)	80.7%
COc1ccc(OC)c2c1[nH]c(=O)c1c3ncccc3cn21	28.6%

Structure (SMILES)	growth
CCN1CCN(c2nc(C)cc(NCc3cc(Nc4ccnc5cc(Cl)ccc45)ccc3F)n2)CC1	-88.4% (active)
C[n+]1cc2cc(C(N)=O)[nH]c3c(=N)c(Cl)c(N)c1c23	85.7%
CCc1ccccc1-n1c(-c2ccc(Cl)cc2)cc(-c2ccc(Cl)cc2)c(C#N)c1=O	82.8%
COc1ccc2c(c1)O/C(=C/c1ccc(OCC(=O)c3ccccc3)cc1)C2=O	87%
COc1cccc(-c2nn(-c3ccccc3)cc2-c2ccnc(NCCNC(=O)Nc3cccc(C(F)(F)F)c3)c2)c1	29.1%
CCCCCCN(CCCCCC)c1ccc(/C=C2/SC(=O)N(c3nc(N4CCCC4)nc(N4CCCC4)n3)C2=O)c(C)c1	75.5%
O=C(CSc1nccc(Nc2ccc(S(=O)(=O)Nc3nccs3)cc2)n1)c1ccc(F)cc1	104%
CCCCN(CCCC)CC(C)(C)C(O)c1ccc(OC)c2ccccc12 (stereo not given)	59.3%
COc1ccc(C(=NN=C(N)N)c2ccc(OC)cc2)cc1	-35.2% (active)
C=CCNc1nc(NN2C(=O)c3cccc4cccc(c34)C2=O)nc(-n2cnc3ccccc32)n1	97.5%
COc1ccc2[nH]c(O)c(C(=Nc3ccc(N(C)C(=O)CN4CCN(C)CC4)cc3)c3ccccc3)c2c1	42.3%
Cc1ccc(-n2c(-c3ccccc3)c(-c3ccccc3)c3c(SCC(=O)n4[nH]c(N)cc4=O)ncnc32)cc1	106%
CC(C)=C[C@@H]1c2c(c3ccccc3n(C)c2=O)O[C@H]2c3c(c4ccccc4n(C)c3=O)OC(C)(C)[C@@H]12	83.9%
O=c1c2c3c(sc2nc(N/N=C/c2ccc(Br)cc2)n1Cc1ccccc1)CCCC3	83.4%
Cc1cc(NCc2cc(Nc3ccnc4cc(Cl)ccc34)ccc2F)nc(N2CCN(c3ccccc3)CC2)n1	38.8%
Cc1ccc(Nc2nc(N)nc(CSCC(=O)NN)n2)cc1	94.3%
Cc1ccc2nc3ccccc3c(NCc3ccccc3)c2c1	58.2%
c1ccc(-c2nc([P+](c3ccccc3)(c3ccccc3)c3ccccc3)c(N3CCOCC3)o2)cc1	-1.04% (active)
COc1cccc(-c2nn(-c3ccccc3)cc2-c2ccnc(NCCNC(=O)Nc3ccccc3)c2)c1	42.9%
COc1ccc(NC(=O)CSc2nnc(-c3cc(-c4ccc(S(N)(=O)=O)cc4)nc4ccccc34)n2-c2ccccc2)cc1	92.2%
